This note sets out measurements from PubChem BioAssay (NCATS).

Structures are written as SMILES. Results filed as inconclusive are left out. Activity calls are given as the source filed them. Calls follow the shape of the dose curve; as a rule, active = well fitted inhibition curve with a large enough effect; inconclusive = small, poorly fitted or top-dose-only effect; inactive = flat fitted curve, though single readings scatter.

This experiment has as its system Zika virus NS2B-NS3 protease. Kind of experiment: Primary screen GU AMC qHTS for Zika virus inhibitors (AID 1347154).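 Also: 0% = no-inhibitor control and -100% = no-enzyme control; nearly all actives have a fitted effect of over 70% in size.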 Particulars: Zika NS2B-NS3 unlinked protease, AMC fluorogenic substrate; series mostly up to 54.1 µM; activity change, negative = inhibition: at the top concentration. An outline of the steps:
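Unlinked Zika NS2B hydrophilic domain/NS3 protease domain noncovalent complex (25 nM final) in 10 mM Tris-HCl pH 8.0, 0.01% Tween 20, with AMC peptide substrate. Fluorescence (ex 340, em 450 nm) change over 15 min, room temperature; percent inhibition fitted to 4-parameter Hill equation.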
(In qHTS, concentration-response curves come from the screen itself.)
As to `CCOC(=O)c1cc(=O)c2c(OCC(COc3cccc4oc(C(=O)OCC)cc(=O)c34)OC(=O)[C@@H](N)CCCCN)cccc2o1`, the “activity change, negative = inhibition” value was 1.01% (inactive). For `C=CCNc1nc(NCC=C)nc(N2CCN(C(c3ccc(F)cc3)c3ccc(F)cc3)CC2)n1` the value was -9.88% (inactive). `Cc1c(N)cccc1C(F)(F)F`: the “activity change, negative = inhibition” value was 6.71% (inactive). For `OCc1c[nH]c2ccccc12` the value was -5.83% [at 104 µM] (inactive). The value for `O=S(=O)(O)c1ccc2nc(-c3ccccc3)[nH]c2c1` was -11.1% (inactive).

Consider `CC(C)(C)c1cc(C=O)cc(C(C)(C)C)c1O`, for which the “activity change, negative = inhibition” value is 1.01% (inactive). The value for `COC(=O)c1ccc(NC(C)=O)cc1OC` was -4.41% (inactive); that for `Cc1onc(-c2ccccc2)c1C(=O)Cl` was -0.96% (inactive); that for `COc1ccc(CCC(C)=O)cc1` was -1.73% (inactive). For `c1ccc2c(c1)CCc1ccccc1N2` the value was -11.9% (inactive); for `OCCOCCN1CCN(C(c2ccccc2)c2ccc(Cl)cc2)CC1` (configuration not stated), -10.9% (inactive); for `CC(C)NC(=O)c1ccc(C=O)cc1`, 3.21% (inactive). The value for `C/C(=N\O)[C@@H](C)NCC(C)(C)CN[C@H](C)/C(C)=N/O` was -2.07% (inactive); that for `O=C(O)c1ccccc1S` was -1.63% (inactive). Regarding `CC(COc1ccccc1)NN` (configuration not stated), the “activity change, negative = inhibition” value is 1.79% (inactive). For `Cc1ccc(C(C)OC(=O)C2(C)CCC(C(=O)O)C2(C)C)cc1` (configuration not stated) the value was -1.7% (inactive); for `NC(=O)COCCN1CCN(C(c2ccccc2)c2ccc(Cl)cc2)CC1` (configuration not stated), -0.415% (inactive).
